# Results as given in PubChem BioAssay AID743363 (Broad Institute, 2014).
# Calls of active or inactive are those of the source. The rule behind the calls is not given here.
# Test: BioD-coupled fluorescence displacement counter-assay – biochemical, dry powder samples, counter-screen, dose response (AID 743363)
# Details: FL-DTB/streptavidin fluorescence displacement counter-screen; series mostly up to 10 µM; activity, interference signal: at the top concentration
row,Structure (SMILES),"activity, interference signal"
1,COc1ccc(NC(=O)N2CC[C@@H]3[C@@H](CO)N(C)c4ccc(-c5cccc(F)c5)cc4[C@@H]32)cc1,-1.25% (inactive)
2,CN1c2ccc(-c3cccc(F)c3)cc2[C@@H]2[C@@H](CCN2C(=O)c2ccc3c(c2)OCO3)[C@H]1CO,-3.71% (inactive)
3,COc1ccccc1NC(=O)N1CC[C@@H]2[C@@H](CO)N(C)c3ccc(-c4ccc(F)cc4)cc3[C@@H]21,-3.09% (inactive)
4,CC(=O)c1ccc(N2CCN(C(=O)c3ccc4snnc4c3)CC2)cc1,3.92% (inactive)
5,COCC(=O)N1CC[C@@H]2[C@@H](CO)N(C)c3ccc(-c4cccc(F)c4)cc3[C@@H]21,-1.63% (inactive)
6,CN1c2ccc(-c3cccc(F)c3)cc2[C@H]2[C@H](CCN2C(=O)Cc2ccccc2)[C@H]1CO,4.59% (inactive)
7,CN1c2ccc(-c3cccc(F)c3)cc2[C@H]2[C@H](CCN2C(=O)c2ccc3c(c2)OCO3)[C@@H]1CO,3.59% (inactive)
8,CC(=O)c1ccc(N2CCN(C(=O)c3cccc4c3OCO4)CC2)cc1,-6.09% (inactive)
9,CN1c2ccc(-c3ccc(F)cc3)cc2[C@H]2[C@H](CCN2C(=O)Cc2cccnc2)[C@H]1CO,4.33% [at 9 µM] (inactive)
10,COc1cc(C(=O)N2CCN(c3ccc(C(C)=O)cc3)CC2)cc2c1OCO2,-2.37% (inactive)
11,CC(=O)c1ccc(N2CC3(CN(C(=O)c4ccc5c(c4)OCO5)C3)C2)cc1,0.065% (inactive)
12,CN(C)C(=O)c1ccc(N2CCN(C(=O)c3ccc4c(c3)OCO4)CC2)cc1,0.154% (inactive)
13,CN(C)S(=O)(=O)c1ccc(N2CCN(C(=O)c3ccc4c(c3)OCO4)CC2)cc1,1.79% (inactive)
14,CC(=O)c1ccc(N2CCN(C(=O)c3ccc4c(c3)OCO4)CC2)cc1,1.39% (inactive)
15,CC(=O)c1ccc(N2CC3CC2CN3C(=O)c2ccc3c(c2)OCO3)cc1 (stereo not given),-5.12% (inactive)
16,CN1c2ccc(-c3ccc(F)cc3)cc2[C@H]2[C@H](CCN2C(=O)Cc2ccccn2)[C@H]1CO,-1.4% (inactive)
17,COc1cc2c(cc1C(=O)N1CCN(c3ccc(C(C)=O)cc3)CC1)OCO2,3.28% (inactive)
18,CC(C)NC(=O)N1CC[C@@H]2[C@@H](CO)N(C)c3ccc(-c4cccc(F)c4)cc3[C@@H]21,1.18% (inactive)
19,CC(=O)c1ccc(N2CCN(S(=O)(=O)c3ccc4c(c3)OCO4)CC2)cc1,-0.756% (inactive)
20,CC(=O)c1ccc(N2CCCN(C(=O)c3ccc4c(c3)OCO4)CC2)cc1,-2.86% (inactive)
21,CC(=O)c1ccc(N2CCN(C(=O)c3cc4c(cc3C)OCO4)CC2)cc1,-0.603% (inactive)
22,CC(=O)c1ccc(N2CCN(C(=O)c3ccc4c(c3)OCO4)[C@H](C)C2)cc1,4.17% (inactive)
23,CC(=O)c1ccc(N2CCN(C(=O)c3ccc4c(c3C)OCO4)CC2)cc1,3.39% (inactive)
24,CN1c2ccc(-c3cccc(F)c3)cc2[C@H]2[C@H](CCN2C(=O)Cc2cccnc2)[C@H]1CO,-4.99% (inactive)
25,CN1c2ccc(-c3ccc(F)cc3)cc2[C@H]2[C@H](CCN2C(=O)Nc2cc(F)ccc2F)[C@H]1CO,3.51% (inactive)
26,COc1ccccc1C(=O)N1CCN(c2ccc(C(C)=O)cc2)CC1,2.61% (inactive)
27,COc1ccc(NC(=O)N2CC[C@@H]3[C@@H](CO)N(C)c4ccc(-c5ccc(F)cc5)cc4[C@@H]32)cc1,-0.042% (inactive)
28,CC(=O)c1ccc(N2CCN(C(=O)c3cc4c(cc3Cl)OCO4)CC2)cc1,6.47% (inactive)
29,COC(=O)c1ccc(N2CCN(C(=O)c3ccc4c(c3)OCO4)CC2)cc1,-1.63% (inactive)
30,CC(=O)c1ccc(N2CCN(C(=O)c3ccccc3F)CC2)cc1,0.666% (inactive)
